# Test results published in the supplement of paper PMC12669032.
# A number with no mark means an inactive call.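 The calls were made as follows: active = AUC reduced over 20% with Padj below 0.05 in at least 2 of 3 replicates; inactive = otherwise.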
# How the values were obtained:
# Experiment in all cases: growth AUC relative to DMSO control (median of replicates) (fraction); higher = more growth (less inhibition), active = hit call of the paper
# Settings in all cases: 20 µM; 24 h
# Akkermansia muciniphila = system: Akkermansia muciniphila
# Method in brief: (§1)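 For each compound at 20 µM (1% DMSO), gut bacterial monocultures seeded at OD600 0.05 grew anaerobically in mGAM at 37 °C in round-bottom 96-well plates. Hourly OD600 readings over 24 h gave growth curves whose minimum OD was set to 0. Area under these curves was normalised to the plate median of solvent-only wells, or to row and column medians on the industrial chemical plate. Values are medians of three biological replicates grown on separate days.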
# Bacteroides caccae = system: Bacteroides caccae
# Method in brief: as §1
# Bacteroides clarus = system: Bacteroides clarus
# Method in brief: as §1
# Bacteroides dorei = system: Bacteroides dorei
# Method in brief: as §1
# Bacteroides stercoris = system: Bacteroides stercoris
# Method in brief: as §1
# [1] = system: Bacteroides thetaiotaomicron
# Method in brief: as §1
# Bacteroides uniformis = system: Bacteroides uniformis
# Method in brief: as §1
# [2] = system: Bifidobacterium longum subsp. longum
# Method in brief: as §1
# Clostridium difficile = system: Clostridium difficile
# Method in brief: as §1
# Collinsella aerofaciens = system: Collinsella aerofaciens
# Method in brief: as §1
SMILES,growth AUC (Akkermansia muciniphila),growth AUC (Bacteroides caccae),growth AUC (Bacteroides clarus),growth AUC (Bacteroides dorei),growth AUC (Bacteroides stercoris),growth AUC [1],growth AUC (Bacteroides uniformis),growth AUC [2],growth AUC (Clostridium difficile),growth AUC (Collinsella aerofaciens)
CCOc1ccc2c(c1)C(C)=CC(C)(C)N2,0.9,1.04,1,1,1.01,0.995,1.01,1.03,1.02,1.02
FC(F)(F)/N=C1\SC(=Nc2ccccc2)N(c2ccccc2)\C1=N\C(F)(F)F,0.949,0.933,0.96,0.947,0.925,1.01,0.924,1.03,0.984,0.907
Cc1nn(C)c(F)c1C(=O)Nc1ccccc1C(C)CC(C)C (stereo not given),0.94,0.97,0.959,0.988,1.04,0.968,0.947,0.992,0.982,1.02
Clc1ccc(CSc2ccc(Cl)cc2)cc1,0.977,1.02,0.99,0.956,0.969,1.03,0.998,1.02,1.04,0.984
Br[C@@H]1CC[C@H](Br)[C@H](Br)CC[C@@H](Br)[C@@H](Br)CC[C@H]1Br,1,1.01,0.901,0.999,0.528 (active),1.01,1.01,0.919,1.02,1
COc1cc(OC)nc(NC(=O)NS(=O)(=O)Nc2ccccc2C(=O)N(C)C)n1,1.01,1,0.983,1.02,0.982,0.986,1.01,0.975,0.974,0.992
CCOCCOC(=O)C(C)Oc1ccc(Oc2ncc(C(F)(F)F)cc2Cl)cc1 (stereo not given),1.02,0.955,0.968,0.948,0.903,0.998,0.903,1.01,1.01,1.03
CCCC(C)(C)C(=O)Nc1ccc(Cl)cc1,0.942,1,1.01,1.02,1.01,0.946,0.955,0.98,0.999,1.02
c1ccc(Sc2ccccc2)cc1,1.03,1.01,1.08,1.01,1.05,0.982,1.05,1.03,1.02,1.04
CC(C)c1ccccc1,0.937,1.02,1.01,1.02,1.02,0.999,0.999,0.947,1.02,1.02
CC(C)CCCCCOC(=O)C(C)Oc1ccc(Cl)cc1Cl (stereo not given),1.14,1,1.03,0.954,0.966,1.04,0.992,0.969,1.06,1.02
COc1ccc(Cl)c(Cl)c1Cl,0.963,1.03,1.01,1.02,0.971,0.991,1,0.986,0.964,1.01
COc1nc(C)nc(NC(=O)NS(=O)(=O)c2ccccc2OCCCl)n1,1.06,1.09,1.01,1.02,1.02,0.985,1.01,1,0.998,0.993
COC(=O)c1c(Cl)nn(C)c1S(=O)(=O)NC(=O)Nc1nc(OC)cc(OC)n1,0.984,1.04,1.07,1.02,1,0.991,1,1.06,1,1.02
CC1=C(c2ccccc2)C(=O)N(C(C)(C)c2cc(Cl)cc(Cl)c2)CO1,1.11,0.962,0.925,0.981,0.895,0.93,0.917,0.956,1.02,0.965
O=C(O)[C@@H](S)[C@@H](S)C(=O)O,1.14,1.01,1.05,1.01,1.17,1.04,1.04,1.02,1.01,1.02
Oc1c(Cl)cc(Cl)c(Cl)c1Cc1c(O)c(Cl)cc(Cl)c1Cl,0.193 (active),0.0131 (active),0.0212 (active),0.0142 (active),0.00917 (active),0.00403 (active),0.0126 (active),0.0988 (active),0.0083 (active),0.0126 (active)
COC1CCC2(CC1)NC(=O)C(O)(c1cc(C)ccc1C)C2=O (stereo not given),1,0.984,1.02,1.03,1.15,1.01,1.02,1.05,1.02,0.981
CCCCOCCOC(=O)COc1ccc(Cl)cc1Cl,1.09,0.966,0.991,0.867,0.952,0.98,0.93,0.984,0.993,0.96
COc1cccc(N(C)C(=S)Oc2cccc(C(C)(C)C)c2)n1,0.871,0.93,0.921,1.06,0.839,1.01,1.01,0.895,1.09,0.97
CCOC(=O)C1=NOC(c2ccccc2)(c2ccccc2)C1,0.86,1.03,0.971,0.995,0.979,0.926,0.932,0.966,0.974,0.993
CCCCOC(=O)[C@@H](C)Oc1ccc(Oc2ccc(C(F)(F)F)cn2)cc1,0.865,0.983,0.932,0.951,0.851,0.948,0.918,0.969,0.989,0.963
CCCCCC(C)OC(=O)COc1ccc(Cl)c2cccnc12 (stereo not given),1.01,0.887,0.956,0.945,1.03,0.889,0.915,0.953,0.934,0.853
COCCOc1ccccc1S(=O)(=O)NC(=O)Nc1nc(OC)nc(OC)n1,1.03,0.976,0.97,0.962,0.92,1,1.02,1.06,0.984,0.908
COC(=O)C(C)Oc1cc(Cl)c(Cl)cc1Cl (stereo not given),0.978,0.982,1,1.04,1.22,0.982,0.978,1.03,1.03,0.982
CO/N=C(/C(=O)O)c1ccccc1CO/N=C(\C)c1cccc(C(F)(F)F)c1,1,0.913,0.954,0.981,1.15,0.795,0.889,0.927,0.974,0.936
C#CCN(C)c1c(C#N)cnn1-c1nn2c(c1Cl)CCCC2,0.903,0.935,0.931,0.987,0.851,0.933,0.914,0.995,1,1.02
O=C(Nc1ccc(F)cc1)c1cccc(Oc2cccc(C(F)(F)F)c2)n1,0.978,0.964,0.886,0.895,0.82,1,1.02,1.04,0.934,0.865
O=C(O)COc1cccc(Cl)c1Cl,0.919,0.947,0.971,0.962,1.02,0.993,0.997,0.989,1,0.992
